Test results published in PubChem BioAssay AID588689 (Southern Research Specialized Biocontainment Screening …, 2011).
Among all 340,000 compounds or so, about 1,000 (0.29%) were called active. Rule as the data show it: inconclusive = inhibition above about 29% without an active follow-up result; inactive = below that. The list is a sample of the results. Potency and affinity values are given separately.

Target: Genome polyprotein (Dengue virus type 2 (strain 16681-PDK53)) (UniProt P29991)
Experiment: Dengue-2 NS5 methyltransferase inhibitors, primary screen, biochemical, confirmation dose response (AID 588689)
Settings: Dengue-2 NS5 methyltransferase capping enzyme assay, at 25 µM, stronger effect = higher value
[1] = measured here: pilot screen replicate inhibition

Sequence of Genome polyprotein (Dengue virus type 2 (strain 16681-PDK53)) (P29991 whole entry, looked up): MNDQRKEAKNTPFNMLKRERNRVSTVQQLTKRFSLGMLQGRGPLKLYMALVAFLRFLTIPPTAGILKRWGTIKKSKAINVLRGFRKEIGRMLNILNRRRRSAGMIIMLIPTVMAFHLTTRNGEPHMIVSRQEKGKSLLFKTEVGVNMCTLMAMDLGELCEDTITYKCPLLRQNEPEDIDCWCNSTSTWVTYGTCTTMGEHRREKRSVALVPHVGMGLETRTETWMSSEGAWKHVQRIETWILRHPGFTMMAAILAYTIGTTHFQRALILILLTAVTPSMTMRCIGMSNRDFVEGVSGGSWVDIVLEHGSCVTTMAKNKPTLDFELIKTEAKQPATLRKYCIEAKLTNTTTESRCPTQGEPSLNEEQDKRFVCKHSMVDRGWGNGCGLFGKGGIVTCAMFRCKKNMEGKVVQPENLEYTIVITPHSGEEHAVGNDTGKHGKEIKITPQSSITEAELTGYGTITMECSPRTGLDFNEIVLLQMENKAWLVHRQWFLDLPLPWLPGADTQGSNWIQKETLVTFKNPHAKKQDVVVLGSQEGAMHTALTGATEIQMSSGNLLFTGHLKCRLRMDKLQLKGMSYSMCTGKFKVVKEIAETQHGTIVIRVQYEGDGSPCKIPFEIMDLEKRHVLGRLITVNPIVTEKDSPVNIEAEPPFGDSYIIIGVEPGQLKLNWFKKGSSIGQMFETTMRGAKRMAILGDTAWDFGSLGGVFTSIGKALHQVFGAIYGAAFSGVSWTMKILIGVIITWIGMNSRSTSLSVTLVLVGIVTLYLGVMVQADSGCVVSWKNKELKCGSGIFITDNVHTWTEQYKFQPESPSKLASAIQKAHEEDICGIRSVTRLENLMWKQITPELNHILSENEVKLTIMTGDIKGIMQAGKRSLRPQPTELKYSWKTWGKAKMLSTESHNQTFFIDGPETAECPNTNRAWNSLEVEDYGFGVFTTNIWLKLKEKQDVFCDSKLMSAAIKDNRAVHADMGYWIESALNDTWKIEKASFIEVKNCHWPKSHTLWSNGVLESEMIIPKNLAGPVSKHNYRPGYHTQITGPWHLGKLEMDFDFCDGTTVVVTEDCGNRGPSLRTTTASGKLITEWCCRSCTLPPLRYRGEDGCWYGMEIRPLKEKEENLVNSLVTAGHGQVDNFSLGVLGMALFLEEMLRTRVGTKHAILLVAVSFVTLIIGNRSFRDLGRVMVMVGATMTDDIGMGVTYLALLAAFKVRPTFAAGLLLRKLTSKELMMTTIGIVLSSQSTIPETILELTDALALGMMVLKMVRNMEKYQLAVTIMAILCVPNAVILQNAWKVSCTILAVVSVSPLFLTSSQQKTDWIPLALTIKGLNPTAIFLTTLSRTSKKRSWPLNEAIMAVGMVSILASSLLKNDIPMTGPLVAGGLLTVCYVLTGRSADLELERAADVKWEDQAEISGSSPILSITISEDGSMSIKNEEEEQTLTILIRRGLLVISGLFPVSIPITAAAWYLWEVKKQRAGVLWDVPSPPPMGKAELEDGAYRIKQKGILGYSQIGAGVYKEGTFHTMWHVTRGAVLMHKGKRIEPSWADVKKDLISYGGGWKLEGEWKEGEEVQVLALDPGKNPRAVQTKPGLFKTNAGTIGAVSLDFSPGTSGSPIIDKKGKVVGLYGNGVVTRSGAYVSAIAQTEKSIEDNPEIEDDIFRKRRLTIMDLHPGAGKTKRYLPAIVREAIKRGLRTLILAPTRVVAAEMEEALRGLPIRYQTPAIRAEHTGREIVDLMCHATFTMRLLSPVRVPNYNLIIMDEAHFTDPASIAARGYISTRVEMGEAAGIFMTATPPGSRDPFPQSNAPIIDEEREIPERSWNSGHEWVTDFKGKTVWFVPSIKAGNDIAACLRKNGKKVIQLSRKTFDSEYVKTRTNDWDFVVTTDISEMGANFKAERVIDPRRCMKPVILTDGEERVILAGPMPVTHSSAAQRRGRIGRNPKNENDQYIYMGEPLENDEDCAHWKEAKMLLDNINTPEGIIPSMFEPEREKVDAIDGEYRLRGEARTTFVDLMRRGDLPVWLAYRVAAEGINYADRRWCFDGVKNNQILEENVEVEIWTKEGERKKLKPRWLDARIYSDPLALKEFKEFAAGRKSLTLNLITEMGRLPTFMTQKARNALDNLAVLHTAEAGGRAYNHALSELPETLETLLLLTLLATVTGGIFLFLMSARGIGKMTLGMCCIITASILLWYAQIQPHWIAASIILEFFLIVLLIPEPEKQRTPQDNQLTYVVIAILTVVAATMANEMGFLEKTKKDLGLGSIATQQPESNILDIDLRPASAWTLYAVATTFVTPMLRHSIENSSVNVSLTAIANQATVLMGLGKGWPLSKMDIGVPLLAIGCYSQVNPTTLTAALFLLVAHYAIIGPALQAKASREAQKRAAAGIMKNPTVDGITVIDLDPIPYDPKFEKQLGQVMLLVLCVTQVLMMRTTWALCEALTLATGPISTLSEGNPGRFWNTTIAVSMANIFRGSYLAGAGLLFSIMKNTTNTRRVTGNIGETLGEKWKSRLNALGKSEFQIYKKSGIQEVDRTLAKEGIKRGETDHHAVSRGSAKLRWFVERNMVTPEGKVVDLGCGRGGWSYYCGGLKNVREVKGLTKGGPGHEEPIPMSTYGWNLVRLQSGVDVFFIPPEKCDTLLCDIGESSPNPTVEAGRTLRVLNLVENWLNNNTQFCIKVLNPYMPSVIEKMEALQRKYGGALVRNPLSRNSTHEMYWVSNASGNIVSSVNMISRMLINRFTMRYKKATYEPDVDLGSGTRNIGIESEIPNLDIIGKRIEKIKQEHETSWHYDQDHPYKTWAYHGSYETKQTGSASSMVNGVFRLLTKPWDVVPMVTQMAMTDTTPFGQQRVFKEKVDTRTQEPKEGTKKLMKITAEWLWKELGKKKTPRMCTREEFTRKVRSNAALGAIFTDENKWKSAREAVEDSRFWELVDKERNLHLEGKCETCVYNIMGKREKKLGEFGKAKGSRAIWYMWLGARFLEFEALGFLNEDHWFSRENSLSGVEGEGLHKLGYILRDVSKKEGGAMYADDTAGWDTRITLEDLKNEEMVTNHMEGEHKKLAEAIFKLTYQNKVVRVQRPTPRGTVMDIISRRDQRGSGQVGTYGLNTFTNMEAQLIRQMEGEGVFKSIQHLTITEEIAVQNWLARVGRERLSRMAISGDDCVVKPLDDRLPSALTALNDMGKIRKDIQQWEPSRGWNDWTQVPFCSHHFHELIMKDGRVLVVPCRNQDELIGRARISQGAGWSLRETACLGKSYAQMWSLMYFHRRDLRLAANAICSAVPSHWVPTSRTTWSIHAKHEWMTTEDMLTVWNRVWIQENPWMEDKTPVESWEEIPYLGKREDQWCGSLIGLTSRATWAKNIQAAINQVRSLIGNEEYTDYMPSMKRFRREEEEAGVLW

| SMILES | inhibition | inhibition [1] [%] |
| --- | --- | --- |
| NC(=O)c1ccc(=O)n(Cc2ccc(F)c(F)c2)c1 | -1.31% (inactive) |  |
| Cc1cc(C(c2ccc(O)cc2)c2cc(C)c(O)cc2C)c(C)cc1O | -0.79% (inactive) |  |
| Cc1ccc(N)cc1O | -2.91% (inactive) |  |
| Cc1ccc(CNC(=O)C(C(=O)NCc2ccc(C)o2)c2ncc(C(F)(F)F)cc2Cl)o1 | -13.8% (inactive) |  |
| COc1ccc(Br)cc1C(=O)NC(=S)Nc1ccc(Cl)c(C(=O)O)c1 | 4.69% (inactive) |  |
| COc1ccc(Br)cc1/C=C/C(=O)NC(=S)Nc1ccc(CN2CCOCC2)cc1 | -10.4% (inactive) |  |
| CC1(C)OC(=O)C(=NNc2ccccc2)C(=O)O1 | -0.73% (inactive) |  |
| c1ccc(NN=C2c3ccccc3-c3ccccc32)cc1 | -1.94% (inactive) |  |
| COc1ccc(N(C)C(=O)c2ccc3c(c2)nnn3C)cc1 | -4.51% (inactive) |  |
| O=C(CN1CCOCC1)Nc1ccccc1NC(=O)C1CCN(c2ncccn2)CC1 | -11.3% (inactive) |  |
| COC(=O)[C@@]1(Cc2ccccc2)[C@H]2C(=O)N(C)C(=O)[C@H]2[C@H]2CN=C(SCc3ccc(C)cc3)N21 | 1.99% (inactive) | 0.61 |
| N/C(=N\OC(=O)c1ccco1)c1ccc(Br)cc1 | -5.29% (inactive) |  |
| Cc1csc(/C(=N/OC(=O)c2ccco2)C(N)=O)n1 | -32.5% (inactive) |  |
| O=C(CCCOc1cccc(Br)c1)NCCOc1ccccc1 | -4.07% (inactive) |  |
| Cn1c(=O)c2sccc2n(CC(=O)NCCC2=CCCCC2)c1=O | -7.27% (inactive) |  |
| CCN(CC)Cc1nc2c(c(=O)[nH]1)C1(CCCCC1)Cc1ccccc1-2 | -5.55% (inactive) |  |
| COC(=O)c1ccc(N2NC(=O)/C(=C/c3cc(OC)c(O)c(OC)c3)C2=O)cc1 | -24.8% (inactive) |  |
| COC(=O)c1ccc(N2NC(=O)/C(=C/c3ccc(OC)c(OC)c3)C2=O)cc1 | 34.3% (inactive) |  |
| COc1ccc(NC(=O)/C(C#N)=C/c2ccc(-c3ccc(Cl)c(C(=O)O)c3)o2)cc1 | 3.44% (inactive) |  |
| O=Cc1ccc(-c2ccccc2C(=O)O)o1 | -2.22% (inactive) |  |
| O=C1NN(c2cccc(Br)c2)C(=O)/C1=C/c1ccc(-c2cc([N+](=O)[O-])ccc2O)o1 | 70.1% (inactive) |  |
| Cc1nnc(NC(=O)c2ccc3c(c2)OCO3)s1 | 8.19% (inactive) |  |
| Cc1noc(C)c1CSCC(=O)Nc1nc2ccc(S(C)(=O)=O)cc2s1 | -2.95% (inactive) |  |

| SMILES | inhibition | inhibition [1] [%] |
| --- | --- | --- |
| N#CCC(=O)N/N=C/c1ccc(OS(=O)(=O)c2ccccc2)cc1 | -3.76% (inactive) | -2.42 |
| COC(=O)Cn1c(CCS(=O)(=O)c2ccc(Cl)cc2)nc2ccccc21 | -5.46% (inactive) |  |
| Cc1ccc(-c2cnc3ccccc3n2)cc1C | -6.51% (inactive) |  |
| O=C(Nc1ccc2c(c1)OCO2)c1n[nH]c(=O)c2ccccc12 | 11.1% (inactive) |  |
| CSCCC(NC(=O)C1CC1)c1nc2ccccc2[nH]1 (stereo unspecified) | -5.48% (inactive) |  |
| C[C@H](NC(=O)c1nc[nH]c1C(=O)N1CCN(C(=O)OC(C)(C)C)CC1)C(=O)OCc1ccccc1 | -2.48% (inactive) |  |
| O=C(Nc1ccc(C(F)(F)F)cc1)c1csc(-c2ccncc2)n1 | -2.96% (inactive) |  |
| CSc1nsc(SC)c1NC(=O)N1CCCC1 | -1.61% (inactive) |  |
| C#CCN1C(=O)S/C(=C\c2ccc(-c3ccc(Cl)c(C(=O)O)c3)o2)C1=O | 2.31% (inactive) |  |
| Cc1ccc(N2NC(=O)/C(=C/c3ccc(-c4ccc(Cl)c(C(=O)O)c4)o3)C2=O)cc1 | 15.4% (inactive) |  |
| O=C(O)c1cc(-c2ccc(/C=C3\NC(=O)N(c4ccc(Cl)cc4)C3=O)o2)ccc1Cl | 13.8% (inactive) |  |
| O=C(O)c1cc(-c2ccc(/C=C3\NC(=O)N(c4ccccc4)C3=O)o2)ccc1Cl | 3.09% (inactive) |  |
| Cc1cn([C@H]2C[C@H](O)[C@@H](CNC(=O)CNC(=O)CN)O2)c(=O)[nH]c1=O | 2.27% (inactive) |  |
| CCOc1ccc2nc(N/C(N)=N/S(=O)(=O)c3ccc(C)cc3)nc(C)c2c1 | -2.74% (inactive) |  |
| Cc1ccc(NC(=O)CC(=O)c2ccccc2)cc1C | -1.66% (inactive) |  |
| C[C@H](NC(=O)c1ccccc1Cl)C(=O)OC(C(=O)Nc1cc(C(F)(F)F)ccc1Cl)c1ccccc1 (stereo partly specified) | 6.11% (inactive) |  |
| Oc1ccccc1N=N/C(=N/Nc1ccccc1O)c1ccccc1 | 6.32% (inactive) |  |
| O=C(O)c1cc(S(=O)(=O)Nc2ccccc2C(=O)O)ccc1O | 24.8% (inactive) |  |
| CC(=O)Nc1ccc(N2CCCCC2)c(C(=O)Nc2cccc(C)c2)c1 | 1.3% (inactive) |  |
| Cc1cccc(NC(=O)c2cc(NC(=O)C3CCCCC3C(=O)O)ccc2N2CCOCC2)c1 (stereo unspecified) | 3.25% (inactive) |  |
| Cc1cnc(C(=O)OCc2nc3ccsc3c(=O)[nH]2)cn1 | -4.41% (inactive) |  |
| Cc1ncc(CN2CCCC(C(=O)Nc3ccc(-c4ccco4)cc3)C2)cn1 (stereo unspecified) | -25.6% (inactive) |  |
| O=C1C(=O)c2ccc(-c3ccccc3)cc2-c2ccccc21 | -10.1% (inactive) | 8.18 |

| SMILES | inhibition | inhibition [1] [%] |
| --- | --- | --- |
| O=C1C(=C(O)c2ccccc2)C(=O)c2ccccc21 | 12.9% (inactive) |  |
| COc1ccccc1-n1cc(-c2ccccc2)c2c(=S)nc[nH]c21 | 7.35% (inactive) |  |
| COc1ccc(NC(=O)CCCc2ccccc2)cc1OC | -7.95% (inactive) |  |
| CC(=O)NC(CC(=O)OCC(=O)c1ccc(NC(=O)CC(C)C)cc1)c1ccccc1 (stereo unspecified) | -7.74% (inactive) |  |
| Cc1ccc(NC2=C(Cl)C(=O)c3ccccc3C2=O)cc1 | -0.64% (inactive) |  |
| O=C(O)c1cccc(NC2=C(n3nnc4ccccc43)C(=O)c3ccccc3C2=O)c1 | 0.29% (inactive) |  |
| O=C1C(Cl)=C(Nc2ccc(O)cc2)C(=O)c2ccccc21 | 27.1% (inactive) |  |
| O=C(O)c1cccc(NC2=C(N3CCOCC3)C(=O)c3ccccc3C2=O)c1 | 15% (inactive) |  |
| O=C1C(Cl)=C(NCCCO)C(=O)c2ccccc21 | -6.93% (inactive) |  |
| O=C1C(Cl)=C(Nc2ccccc2)C(=O)c2ccccc21 | 5.85% (inactive) |  |
| CCNC1=C(Cl)C(=O)c2ccccc2C1=O | 6.43% (inactive) |  |
| O=S(=O)(Nc1ccc2cn[nH]c2c1)c1ccc(Cl)cc1 | -2.71% (inactive) |  |
| CCOC(=O)CSc1nnc(-c2cccs2)n1-c1ccccc1 | -7.23% (inactive) |  |
| COc1ccc(C)cc1NC(=O)NNC(=O)c1ccoc1C | 5.8% (inactive) |  |
| COc1cccc(NC(=O)CN2CCC(NC(=O)c3ccccc3C)CC2)c1 | -2.2% (inactive) |  |
| Cc1ccc(NC2=C(NC(=O)c3ccccc3)C(=O)c3ccccc3C2=O)cc1Cl | 26.9% (inactive) |  |
| Cc1cccc(NC2=C(NCCO)C(=O)c3ccccc3C2=O)c1 | 1.45% (inactive) |  |
| C=CCOc1ccc(/C=C/C(=O)OCC(=O)NCCCc2ccccc2)cc1 | 0% (inactive) |  |
| Cn1c(NC(=O)c2ccc(C(C)(C)C)cc2)cc(=O)n(C)c1=O | 2.78% (inactive) |  |
| O=C(c1cccnc1)N1CCN(CCCc2ccccc2)CC1 | -7.9% (inactive) |  |
| O=C(O)CCN1C(=O)/C(=C\c2cccc(OCc3ccccc3)c2)SC1=S | 40.6% (inactive) |  |
| COc1ccc(/C=C2/SC(=S)N(CCC(=O)O)C2=O)cc1 | 4.79% (inactive) |  |
| Cc1ccc(NC(=O)COc2cccc(/C=C3\SC(=S)N(CCC(=O)O)C3=O)c2)cc1Cl | 0.88% (inactive) |  |

| SMILES | inhibition | inhibition [1] [%] |
| --- | --- | --- |
| COc1cccc(/C=C2\SC(=S)N(CCC(=O)Nc3ccc(O)cc3)C2=O)c1 | 3.49% (inactive) |  |
| O=C(COC(=O)c1cc(S(=O)(=O)N2CCOCC2)ccc1F)NCc1ccc2c(c1)OCO2 | -7.39% (inactive) |  |
| C/C(CCc1ccccc1)=N/NC(=O)C(=O)NC(C)c1ccccc1 (stereo unspecified) | -9.31% (inactive) |  |
| CCc1cc(C(=O)Cc2cnn(-c3ccccc3)c2)c(O)cc1O | 5.45% (inactive) | -6.54 |
| O=C(c1cnn(-c2ccccc2)c1)c1ccccc1O | 4.45% (inactive) |  |
| O=C(Cc1ccc(Br)cc1)Nc1nc2ccccc2[nH]1 | 3.24% (inactive) |  |
| COc1cccc(C(=O)N/N=C/c2ccc(OC)c(COc3ccccc3C(N)=O)c2)c1 | 3.25% (inactive) |  |
| C=CCn1c(SCC(=O)NC(=O)NCCC)nnc1C1CCCCC1 | 3.46% (inactive) |  |
| O=C1c2ccccc2CCC12OC2c1ccc([N+](=O)[O-])cc1 (stereo unspecified) | -3.43% (inactive) |  |
| CCOc1ccc(-c2cn(-c3ccc(OC)cc3)c(SC)n2)cc1 | -2.59% (inactive) |  |
| CCn1c(SCC(N)=O)nnc1-c1ccc(OC)c(OC)c1 | -2.41% (inactive) |  |
| CCOc1ccc(C(=O)CSc2nnc(C3CC3)n2C)cc1 | -4.8% (inactive) |  |
| CCSc1nc2cc(OC)c(OC)cc2c(=O)n1CC | 2.71% (inactive) |  |
| COc1ccc(C(c2c(O)nc(SC)n(C)c2=O)c2c(O)nc(SC)n(C)c2=O)cc1O | -4.46% (inactive) |  |
| COc1cccc(C(c2c(O)nc(SC)n(C)c2=O)c2c(O)nc(SC)n(C)c2=O)c1 | 16.2% (inactive) | -1.21 |
| COCCn1c(C)nnc1SCC(=O)NNC(=O)c1ccc(Br)cc1 | -3.23% (inactive) |  |
| O=C(ONC(=O)C1C2C=CC(C2)C1C(=O)NOC(=O)c1ccccc1)c1ccccc1 (stereo unspecified) | -1.55% (inactive) |  |
| O=C(CC1SCCNC1=O)Nc1ccccc1Cl (stereo unspecified) | 0% (inactive) |  |
| COc1ccccc1C(=O)NCC(=O)N/N=C/c1cn[nH]c1-c1ccccc1 | -1.82% (inactive) |  |
| Cc1c(OC(C)C(=O)NCC(O)c2ccccc2)ccc2c3c(c(=O)oc12)CCCC3 (stereo unspecified) | 2.62% (inactive) |  |
| CC(C)N1CCc2c(sc(NC(=O)c3ccc([N+](=O)[O-])o3)c2C(N)=O)C1 | -6.69% (inactive) |  |
| CN1CCc2c(sc(NC(=O)c3ccc([N+](=O)[O-])o3)c2C(N)=O)C1 | 6.69% (inactive) |  |
